A selection: hits, their analogues and other compounds. The true share with any hit is near 11%.
VDR inhibitor: blocks the human vitamin D receptor; P11473; VDR-SRC2-3 peptide fluorescence polarization, 2 h; Potency, µM, without a hit: max response, negative = inhibition, usual class: inhibitors; actives 0.93% (n = 400,000); further: on the % scale 0 is the no-effect control and ±100 the full control effect
Target sequence (P11473 whole entry, looked up): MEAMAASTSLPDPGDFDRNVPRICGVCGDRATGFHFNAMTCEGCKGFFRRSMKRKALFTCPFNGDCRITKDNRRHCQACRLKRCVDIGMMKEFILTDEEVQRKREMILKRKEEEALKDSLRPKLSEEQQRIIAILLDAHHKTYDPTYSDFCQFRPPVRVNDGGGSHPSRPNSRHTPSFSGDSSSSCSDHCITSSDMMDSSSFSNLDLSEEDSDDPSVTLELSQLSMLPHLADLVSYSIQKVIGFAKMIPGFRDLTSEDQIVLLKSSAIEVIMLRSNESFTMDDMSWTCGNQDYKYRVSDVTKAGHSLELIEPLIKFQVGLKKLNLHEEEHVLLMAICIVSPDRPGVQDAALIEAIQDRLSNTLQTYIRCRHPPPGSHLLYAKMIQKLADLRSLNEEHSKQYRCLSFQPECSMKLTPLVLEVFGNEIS
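The screen uses fluorescence polarization to detect compounds that interfere with recruitment of the SRC2-3 coactivator peptide to VDR; plates are read after 2 h at room temperature.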
JMJD2A Tudor: inhibitors of human JMJD2A Tudor domain; AlphaScreen JMJD2A-Tudor / H3K4me3 peptide binding; actives 4.4% (n = 390,000); AID 504339; Potency, µM (titrated, usually from 114 µM), inactives show top-dose activity change, negative = inhibition, most hits filed as inhibitors; further: on the % scale 0 is the no-effect control and ±100 the full control effect; nearly all actives have a fitted effect of over 50% in size
G9a inh: G9a (human) methyltransferase inhibition; G9a H3K9 monomethylation, AlphaScreen, 2 h; AID 504332; actives 8.8% (n = 350,000); Potency, µM (titrated, usually from 102 µM), without a hit: at the highest dose activity, negative = inhibition, actives largely listed as inhibitors; Q96KQ7; further: on the % scale 0 is the no-effect control and ±100 the full control effect; nearly all actives have a fitted effect of over 75% in size
Target sequence (Q96KQ7 913-1193 limits assumed): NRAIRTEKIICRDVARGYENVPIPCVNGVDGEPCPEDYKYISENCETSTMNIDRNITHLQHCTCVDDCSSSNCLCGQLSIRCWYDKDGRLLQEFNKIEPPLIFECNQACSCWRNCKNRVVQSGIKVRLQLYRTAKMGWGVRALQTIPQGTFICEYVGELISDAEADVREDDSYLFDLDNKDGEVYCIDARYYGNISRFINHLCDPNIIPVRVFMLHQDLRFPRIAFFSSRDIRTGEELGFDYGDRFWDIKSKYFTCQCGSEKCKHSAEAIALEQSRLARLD
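G9a (20 nM) preincubated 15 min RT with compounds, then 500 nM biotinylated H3K9 peptide and 20 uM SAM added; 2 h RT reaction. Monomethyl-H3K9 product detected by AlphaScreen with anti-H3K9me1 antibody, streptavidin donor and anti-rabbit IgG acceptor beads.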
BAZ2B block: BAZ2B (human) inhibition; AlphaScreen BAZ2B-H3K14Ac peptide displacement; Potency, µM (titrated, usually from 114 µM), for the others: at the top dose activity change, negative = inhibition, most hits filed as inhibitors; actives 4.4% (n = 360,000); further: on the % scale 0 is the no-effect control and ±100 the full control effect; nearly all actives have a fitted effect of over 60% in size
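Compounds, titrated to a top concentration of 110 uM, were incubated 30 min at room temperature with preformed BAZ2B/acetyl-K14 H3 peptide complex (50 nM each). Proximity signal was measured by AlphaScreen after 20 min with beads.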
PLK1 PBD inh: inhibitors of human PLK1 polo-box domain binding. actives 2.8% (n = 360,000). Plk1 PBD binding of FITC phosphopeptide, fluorescence polarization. Potency, µM, without a hit: max response, negative = inhibition, usual class: inhibitors; further: series mostly up to about 57 µM; on the % scale 0 is the no-effect control and ±100 the full control effect; nearly all actives have a fitted effect of over 65% in size
HP1b chromo inh: inhibitors of HP1-beta chromodomain binding to methylated histone tails; Potency, µM (series often up to 114 µM), without a hit: at the highest dose activity change, negative = inhibition, actives largely listed as inhibitors; actives 0.56% (n = 390,000); P83916; AlphaScreen HP1-beta / biotin-H3K9me3 peptide binding; AID 540317; further: nearly all actives have a fitted effect of over 70% in size
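HP1-beta protein (50 nM final) preincubated 30 min at room temperature with biotinylated H3(1-18)K9me3 peptide (50 nM) in PBS pH 7.4, 0.01% Tween-20, then compound added for 30 min. AlphaScreen streptavidin donor/nickel chelate acceptor beads (10 ug/mL final), 30 min dark, luminescence read.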
* = called active by the depositor; ? = inconclusive; nt = not tested or not shown; [ ] = dose if it differs, or a comment. The call rests on the fitted dose curve; in most records, active means well fitted curve in the direction sought with a large enough effect; inconclusive means small, poorly fitted or top-dose-only effect, or another doubt; inactive means no such curve, though single readings can be large; an effect the other way counts as inactive or inconclusive. Potency means the concentration at half of the fitted maximal effect.

SMILES	VDR inhibitor	JMJD2A Tudor	G9a inh	BAZ2B block	PLK1 PBD inh	HP1b chromo inh
S=c1nc(-c2ccc(Cl)cc2)[nH][nH]1	-29%	?	0.56µM*	-26%	38µM*	?
Cc1ccc(S(=O)(=O)N(CC2CO2)c2cc(Cl)ccc2Cl)cc1 (stereo not given)	-23%	14%	46%	10%	2%	43%
Cc1ccc(C(C)C)c(OCCCCN2CCNCC2)c1	-5%	7.1µM*	4µM*	28µM*	-4%	?
O=C1NC(=O)/C(=C\c2ccc(OCc3cnc(Cl)s3)cc2)S1	-6%	-33%	?	-37%	-24%	18%
CC(=O)/C(=C/c1ccccc1)C(=O)Nc1ccccc1C	22µM*	-5%	-34%	-16%	-21%	32%
Cc1cccc(NC(=O)COC(=O)CN2C(=O)c3ccccc3C2=O)c1C	nt	nt	nt	nt	-1%	nt
COc1ccc(CNCCC(c2ccccc2)c2ccc3c(c2)OCO3)cc1 (stereo not given)	-5%	-31%	20µM*	?	3%	16%
Cc1ccc(N=Nc2c(N)nn3c(N)c(C#N)c(C)nc23)cc1	15%	56µM*	-39%	-39%	-8%	66%
CCOc1ccc(Oc2ccccc2NC(=O)CCNC(C)=O)cc1	-18%	8%	14%[59 µM]	-12%	0%	34%
CCOC(=O)N1CCN(CCc2ccccc2)CC1	4%	-11%	-10%	0%	-3%	29%
Cc1ccc(C(=O)OC/C(O)=C(\C#N)c2nc3ccccc3[nH]2)cc1S(=O)(=O)N1CCOCC1	-6%	-13%	-7%[59 µM]	34%	-1%	38%
COC(=O)c1ccc(C2Nc3cccc4cccc(c34)N2)cc1	-1%	20µM*	28µM*	35µM*	-12%	45µM*
Cc1ccccc1OCC(O)Cn1c(N2CCN(c3ccccc3)CC2)nc2c1c(=O)[nH]c(=O)n2C (stereo not given)	-4%	-18%	?	5%	8%	11%
COc1ccc(OC)c(-n2nnnc2SCC(=O)N2CCN(C(=O)c3ccco3)CC2)c1	71µM*	20µM*	?	-19%	17µM*	-22%
CCCCOc1ccccc1Cn1c(=O)sc2ccccc21	7%	197%	272%[59 µM]	259%	nt	222%
O=C(CCNS(=O)(=O)c1ccccc1)OCC(=O)c1ccc(Br)cc1	-20%	-19%	-1%	-1%	-9%	-7%
COc1ccc(C(c2oc(CO)cc(=O)c2O)c2oc(CO)cc(=O)c2O)cc1OC	3%	?	20µM*	50µM*	4%	43%
CCOc1ccccc1NC(=O)C1=C(C)Nc2ncnn2C1c1ccco1 (stereo not given)	11%	-1%	1%[59 µM]	-2%	nt	23%[57 µM]
Cc1cc(C)cc(NC(=S)Nc2cccc3cnccc23)c1	-9%	-31%	18µM*	?	?	?
O=C(CSc1nnc(SCC(=O)NCc2ccc3c(c2)OCO3)s1)NCc1ccc2c(c1)OCO2	8%	4%	?	-2%	-2%	26%
Cc1cccc(NC(=O)c2sc3nc4c(c(-c5cccs5)c3c2N)CN(C)CC4)c1	?	?	45µM*	?	-28%	-18%
Oc1ccc(C[C@H]2CNC(=S)N2CC2CCCN2C[C@H](Cc2ccc(O)cc2)N2C[C@H](Cc3ccc(O)cc3)N(CC3CCCCC3)C2=S)cc1 (stereo not given in full)	16%	-35%	nt	nt	-4%	28%
O=C(Nc1ccc(N2CCOCC2)cc1)c1cc(F)c(F)cc1Cl	12%	-20%	-4%[59 µM]	0%	-5%	17%
Cc1c(C(=O)O)cccc1-c1ccc(/C=N/Nc2ccc(Br)cc2)o1	?	?	10µM*	50µM*	?	-13%
COc1ccc(NC(=O)c2ccc(N3CCOCC3)nc2)cc1	13%	-8%	32%	-5%	-11%	23%
SMILES	VDR inhibitor	JMJD2A Tudor	G9a inh	BAZ2B block	PLK1 PBD inh	HP1b chromo inh
CN(C)C=Nc1nonc1-c1ncn[nH]1	-12%	2.5µM*	22µM*	-10%	-6%	10%
CN1CCc2cc(O)c(O)cc2C(c2ccccc2)C1 (stereo not given)	-1%	-24%	11µM*	-22%	-5%	-5%
O=[N+]([O-])c1cc([N+](=O)[O-])c(Oc2cccnc2Br)cc1NN1CCCCC1	-11%	?	40µM*	?	-14%	?
Cc1ccc(NC(=O)c2c(C)oc3ncn(C)c(=O)c23)cc1F	3%	-4%	-3%[59 µM]	-1%	nt	33%
NC(=O)N/N=C/c1ccc([N+](=O)[O-])o1	-4%	-4%	-33%[59 µM]	1%	-2%	59%
COC(=O)C1=C(C)N(c2cc(Cl)cc(Cl)c2)C(=O)C1	2%	-20%	45µM*	-4%	-20%	11%
CCN(C[C@H]1N[C@@](CC)(C(=O)OC)[C@H]2C(=O)N(Cc3ccccc3)C(=O)[C@@H]12)C(=O)C1CCCCC1	-11%	-21%	nt	nt	-10%	25%
CCC(C)(C)NC(=O)CCn1c(-c2ccccc2)cc(C(C)=O)c1C	3%	-17%	-22%	50µM*	-4%	6%
O=C(O)/C(=C\c1ccc(-c2ccccc2[N+](=O)[O-])o1)c1ccccc1	-26%	?	?	?	38µM*	-16%
Cc1cc(=O)c(C(=O)Nc2cccc(C(=O)NC3CC3)c2)nn1-c1ccccc1Cl	16%	-11%	5%[12.7 µM]	5%	-10%	14%
CCOC(=O)C1(Cc2ccccc2)CCCN(S(=O)(=O)N(C)C)C1 (stereo not given)	-10%	4%	29%	-4%	1%	30%
Cc1sc2c(c1C)C(=O)NC(c1cccc(O)c1)N2 (stereo not given)	nt	nt	45µM*	-8%	nt	nt
Fc1ccc(-c2nc3ccc(Br)cn3c2Cc2ccccc2)cc1	nt	nt	nt	nt	-22%	nt
O=C(O)c1cccc(-n2cccc2/C=C\[N+](=O)[O-])c1	?	22µM*	nt	?	27µM*	?
NC(=O)c1csc(-c2ccc(CO)o2)n1	nt	nt	nt	nt	-5%	nt
Clc1ccc2nc(CN3CCCCC3)cn2c1	12%	-4%	50µM*	8%	-8%	30%
O=C(Nc1cc(S(=O)(=O)N2CCCCCC2)ccc1OCC(F)(F)F)c1ccc(=O)[nH]c1	0%	-3%	16%[12.7 µM]	-2%	3%	32%
CCOC(=O)c1c(C)[nH]c(-c2csc(C)n2)c1C	13%	?	?	?	-19%	?
O=c1c2ccccc2[nH]c(=S)n1CCN1CCCC1	3%	-28%	18µM*	-13%	-7%	13%
COc1cc(/C=N/n2cnn(Cc3ccccc3Cl)c2=S)cc(OC)c1OC	?	-29%	32µM*	-24%	?	-19%
CC1CCN(Cc2c(C#N)c3ccccc3n2C)CC1	-5%	13%	25µM*	18%	-3%	93%
COc1ccc(N2CCN(CC(=O)Nc3ccc(C)cc3)CC2)cc1	?	-26%	nt	?	2%	-4%

Source: PubChem (National Center for Advancing Translational Sciences (NCATS))
